Screens: PubChem BioAssay, National Center for Advancing Translational Sciences (NCATS)
TrxR1 substrate = rat thioredoxin reductase 1 substrate activity; O89049; purified TrxR1 substrate turnover, NADPH consumption readout; Potency, µM (top dose mostly 114 µM), inactives show at the top dose activity change, negative = substrate turnover; hit rate 0.01% among 390,000; AID 588456; further: on the % scale 0 is the no-effect control and ±100 the full control effect; nearly all actives have a fitted effect of over 50% in size
Target sequence (O89049 whole entry, looked up): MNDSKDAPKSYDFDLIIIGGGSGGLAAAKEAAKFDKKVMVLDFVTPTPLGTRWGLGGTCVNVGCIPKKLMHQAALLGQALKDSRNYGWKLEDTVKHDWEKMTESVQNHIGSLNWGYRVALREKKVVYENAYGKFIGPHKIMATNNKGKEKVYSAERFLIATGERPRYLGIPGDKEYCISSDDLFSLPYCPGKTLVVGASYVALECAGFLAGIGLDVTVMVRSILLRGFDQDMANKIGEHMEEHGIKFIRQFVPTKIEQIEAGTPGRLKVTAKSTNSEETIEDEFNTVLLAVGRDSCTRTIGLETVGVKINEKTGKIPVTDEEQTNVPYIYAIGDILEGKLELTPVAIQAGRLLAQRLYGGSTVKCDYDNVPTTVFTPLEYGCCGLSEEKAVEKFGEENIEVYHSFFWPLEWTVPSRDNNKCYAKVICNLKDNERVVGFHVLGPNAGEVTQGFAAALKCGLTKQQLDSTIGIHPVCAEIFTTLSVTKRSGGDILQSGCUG
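Rat TrxR1, dispensed at 90 nM, was prereduced with 400 uM NADPH (final) for 5 min at ~22 deg C, then incubated with compound 15 min before 400 uM selenite. A first-read NADPH fluorescence drop versus no-compound background flagged substrates.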
GLP-1R agonist = GLP-1 receptor (human) agonism | P43220 | HEK293 GLP-1R CRE-luciferase, luminescence, 4-6 h; cells express a hypersensitive GLP-1R form | Potency, µM (titrated, usually from 45.6 µM), inactives show top-dose activation, usual class: activators | hit rate 0.007% among 380,000 | AID 624172; further: % of control where 0% means no effect
GLP-1R inv ag = acts as inverse agonist at human GLP-1 receptor; AID 624417; Potency, µM (doses to about 38.3 µM), for the others: top-dose activity change, negative = inhibition, usual class: inhibitors; hit rate 1.6% among 410,000; HEK293 GLP-1R CRE-luciferase, luminescence, 24 h; GLP-1R form is constitutively active; further: on the % scale 0 is the no-effect control and ±100 the full control effect; nearly all actives have a fitted effect of over 55% in size
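Assay principle: reduced luminescence from a cAMP-responsive reporter in HEK293 cells co-expressing a constitutively active GLP-1R. Conditions: 24 hr compound incubation, 37 deg C, 5% CO2.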
HEK293 tox = cytotoxic in the GLP-1 receptor inverse agonist counter-screen; Potency, µM (highest dose often 38.3 µM), for the others: at the top dose activity change, negative = inhibition, actives largely listed as inhibitors; AID 624418; hit rate 0.13% among 410,000; HEK293 cAMP-luciferase reporter cells, luminescence, 24 h;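 further: loss of luciferase light is scored as toxicity; on the % scale 0 is the no-effect control and ±100 the full control effect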
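Compound-treated cells are incubated 24 hr at 37 deg C under 5% CO2 after a 12 hour attachment period, then luciferase detection reagent is added and luminescence is measured following 12 min at room temperature; lowered signal indicates toxicity.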
IDH1 R132H inh = inhibitors of human mutant IDH1 R132H; AID 602179; IDH1-R132H enzyme, NADPH consumption, diaphorase/resazurin fluorescence; O75874; hit rate 0.093% among 390,000; Potency, µM (titrated, usually from 76.6 µM), for the others: at the highest dose activity change, negative = inhibition, hits mostly inhibitors; further: on the % scale 0 is the no-effect control and ±100 the full control effect; nearly all actives have a fitted effect of over 65% in size
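IDH1-R132H (0.5 ug/mL dispensed) in pH 7.5 Tris buffer was preincubated 30 min with compound, then given a substrate mix of 0.016 mM NADPH and 2 mM alpha-KG for 80 min at room temperature; remaining NADPH was read by diaphorase/resazurin fluorescence.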
rTrxR1 inhibitor = blocks rat thioredoxin reductase 1 | hit rate 1% among 390,000 | AID 588453 | Potency, µM (top dose mostly 114 µM), for the others: at the highest dose activity change, negative = inhibition, hits mostly inhibitors | recombinant rTrxR1, NADPH fluorescence consumption, selenite substrate | O89049; further: on the % scale 0 is the no-effect control and ±100 the full control effect; nearly all actives have a fitted effect of over 65% in size
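Rat TrxR1 (90 nM in the dispensed reagent) was pre-reduced with 400 uM NADPH for 5 min at room temperature, then incubated with compound for 15 min. After 400 uM selenite was added, NADPH fluorescence (Ex 340/Em 450 nm) was followed for 8 min.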
Starred values were filed as active, the others as inactive; i = inactive; ? = inconclusive; nt = no result given; [ ] = another dose, or the depositor's remark. Hits are enriched below; roughly 2.7% of the tested compounds scored in any of these assays. The call rests on the fitted dose curve; in most records, active means well fitted curve in the direction sought with a large enough effect; inconclusive means small, poorly fitted or top-dose-only effect, or another doubt; inactive means no such curve, though single readings can be large; an effect the other way counts as inactive or inconclusive. Potency means the concentration at half of the fitted maximal effect.

SMILES	TrxR1 substrate	GLP-1R agonist	GLP-1R inv ag	HEK293 tox	IDH1 R132H inh	rTrxR1 inhibitor
O=C(O)c1cccc(Nc2ccc3nonc3c2[N+](=O)[O-])c1	-14%	-1%	6%	-21%	-1%	4%
COc1ccc(C(=O)C[n+]2cccc3cc(Cl)ccc32)cc1	-4%	nt	nt	nt	nt	19%
CCCCOC(=O)c1c(C)oc2c1cc(NS(=O)(=O)c1cc(OC)ccc1OC)c1ccccc12	1%	nt	7%	2%	-2%	31%
CCC/C(=C1/c2ccccc2C(=O)N1c1ccccc1)c1ccc2[nH]ccc2c1	11%[57.1 µM]	-3%	4.5µM*	-4%	-15%	18%[57.1 µM]
COc1cc(-c2c(-c3ccc4c(c3)OCO4)noc2-c2ccsc2)cc(OC)c1OC	-4%	nt	nt	nt	nt	-5%
CC(C)(C)n1ncc2c(=O)n(Cc3c(Cl)ccc(Cl)c3Cl)cnc21	-1%	nt	nt	nt	nt	9%
O=C(N/N=C\C=C\c1ccc([N+](=O)[O-])o1)c1cccs1	-3%	10%	323%	-31%	-1%	7.9µM*
O=C(NC1CCCCC1)N1CCN(C(c2ccccc2)c2ccccc2)CC1	6%	4%	4µM*	18%	-2%	-5%
CCCCC[C@H](C)N1C[C@@H](COCc2ccccc2)Oc2cc(N3CC[C@@H](O)C3)ccc2S1(=O)=O	nt	-3%	10µM*	?	nt	nt
COC(=O)C1=C(N)Oc2cc(C)n(CC3CCCO3)c(=O)c2C1c1ccccc1OC (stereo unspecified)	8%	-7%	7%	-7%	5%	16%
Cc1onc(-c2ccccc2)c1CNC(=O)Nc1cccc(Cl)c1	-7%	13%	8.9µM*	-7%	-7%	10%
O=C1c2cccc3cc([N+](=O)[O-])cc(c23)C(=O)N1CCN1CCCC1	-16%	-13%	4.5µM*	34%	-7%	-21%
CCC(Sc1nc2cc(OC)c(OC)cc2c(=O)n1CCc1ccc(Cl)cc1)C(=O)NCCOC (stereo unspecified)	-4%[57.1 µM]	nt	16%	-6%	-1%	6%[57.1 µM]
O=C(CSc1nc(-c2ccccc2)no1)N1CCN(c2ccc(F)cc2)CC1	-2%[57.1 µM]	nt	7%	-2%	0%	15%[57.1 µM]
C[C@H](CO)N1C[C@H](C)[C@@H](CN(C)Cc2ccc(Cl)c(Cl)c2)Oc2c(NC(=O)C3CCOCC3)cccc2C1=O	-2%	6%	-15%	-19%	-3%	1%
CCCCCCCCN(CCCCCCCC)c1ccc(/C=C/c2ccnc3ccccc23)cc1	6%	nt	nt	nt	nt	3%
CC(C)(C)Cc1c(-c2ccccc2)nc2ccc(Cl)cn12	nt	-6%	13µM*	?	0%	nt
COc1ccc(-c2csc(Nc3ccc(S(N)(=O)=O)cc3)n2)cc1OC	6%	-3%	90%	-5%	0%	24%
CCCOC(=O)c1ccccc1O	nt	1%	nt	nt	nt	nt
Cc1ccc(CN(C)C(=O)c2ccccc2NC(=O)c2ccccc2)o1	-2%	-1%	-27%	11%	-9%	28µM*
Cc1nnnn1/C(=C\c1ccccc1)C(=O)OCC(=O)Nc1ccc(Cl)cc1F	10%	-17%	?	?	2%	?
CCCN(C(=O)c1cc2c(s1)-c1ccccc1OC2)c1ccccc1F	38%	11%	?	-1%	-21%	66%
Cc1cc(OCC(=O)Nc2ccccc2N2CCCCC2)ccc1C(C)C	1%	-4%	-27%	11%	1%	12%
CCC[C@H]1CN(c2ccc(Br)cc2)C(=O)[C@@H]1CC(=O)Nc1ccc(OC)cc1	nt	-2%	7.9µM*	-8%	11%	nt
O=C(Nc1ccc2oc(-c3cccc4c(Br)cccc34)nc2c1)c1ccc(F)cc1	13%	nt	4%	-3%	-13%	12%
SMILES	TrxR1 substrate	GLP-1R agonist	GLP-1R inv ag	HEK293 tox	IDH1 R132H inh	rTrxR1 inhibitor
Cc1ccc(C)c(NC(=O)CSc2nc(=O)n(Cc3ccccn3)c3c2CCC3)c1	3%[57.1 µM]	nt	8%	3%	8%	9%[57.1 µM]
CN(C)CC(c1ccccc1)c1ccccc1	5%	4%	-5%	4%	3%	10%[57.1 µM]
CCOC(=O)c1cc(S(=O)(=O)Nc2cc(C)c(Cl)cc2OC)[nH]n1	3%[57.1 µM]	-10%	-29%	-5%	12%	21%[57.1 µM]
COc1ccc(-n2cc(-c3ccccc3)c3c(N4CCOCC4)ncnc32)cc1	42%	8%	3.5µM*	-15%	-12%	49%
COC(=O)CNC(c1ccccc1)c1cc(Br)ccc1NC(=O)OCc1ccccc1 (stereo unspecified)	-5%	-3%	4µM*	5%	5%	-2%
CC(C)CCn1c(=O)c2ccccc2c2ccccc2c1=O	6%[57.1 µM]	-12%	10µM*	-14%	4%	7%[57.1 µM]
O=C(Nc1ncc(Cc2ccccc2)s1)C1CCN(C(=O)c2ccco2)CC1	1%	nt	nt	nt	nt	-16%
O=C1NCCCC2c3c(cc(Br)c(O)c3Br)OC12N1CCOCC1 (stereo unspecified)	-6%	-11%	5%	-6%	11%	16µM*
CS(=O)(=O)c1ncc(Cl)c(C(=O)Nc2ccc(N3CCOCC3)cc2)n1	4%	-3%	119%	?	3%	10µM*
CCN(CC)c1ccc(NC(=S)NC(=O)C2CCC2)cc1	8%	21%	16%	-29%	-4%	45µM*
COC(CN(C(=O)CCl)C(C(=O)NC1CCCCC1)c1ccc(C)cc1)OC (stereo unspecified)	3%	0%	-7%	-21%	2%	40µM*
C/C(=N\NC(=S)NCc1ccccc1)c1ccc2c(c1)OCCO2	-16%	?	10µM*	?	-3%	-24%
CC(SC1=NS(=O)(=O)c2ccccc21)C(=O)O (stereo unspecified)	5%	nt	nt	nt	nt	2%
CCOC(=O)Cc1csc(NC(=O)/C=C/c2ccco2)n1	-3%	-5%	25%	-9%	0%	79µM*
CCc1cccc(NC(=O)c2ccc(CNS(=O)(=O)c3ccc4c(c3)C(C)(C)C(=O)N4C)cc2)c1	8%	nt	10µM*	-18%	2%	20%
CC(CCc1ccc(O)cc1)NCC(O)c1ccc(O)cc1 (stereo unspecified)	nt	19%	nt	nt	nt	nt
COc1ccc(-c2csc(NCCc3nc4cc(Cl)c(N5CCCCC5)cc4n3CCOCCO)n2)cc1	6%[57.1 µM]	3%	?	2%	-12%	12%[57.1 µM]
Nc1c[n+](N2CCOCC2)no1	nt	-5%	nt	nt	nt	nt
Nc1cccc(/C=C/c2ccnc3ccccc23)c1	-9%	nt	nt	nt	nt	3%
CC(C)CN1C(=O)/C(=C/c2cccs2)NC1=S	-3%	10%	?	?	10%	14µM*
